Only some compounds are listed: those with a hit (about 1.6% of all), similar ones and a draw of the others.
eIF4E 4G PPI = eIF4E–eIF4G protein interaction inhibitors, primary screen, biochemical, uHTS, TR-FRET, eIF4GI fragment | inhibition, % at 21.7 µM | Eukaryotic translation initiation factor 4E (Mus musculus) + Eukaryotic translation … | TR-FRET eIF4E-eIF4GI(517-606) binding, 2 h | hit rate 0.37% among 220,000;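 active = inhibition above about 30%, limit read from the data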;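 also: 0% = full FRET control wells and 100% = background wells lacking eIF4GI fragment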
MLLE-PAM2 inh = inhibitors of PABP1 MLLE–PAM2 peptide binding, primary screen, biochemical, fluorescence polarization, FITC-PAM2, GST-MLLE. hit rate 0.36% among 360,000. inhibition, % at 20 µM. Polyadenylate-binding protein 1 (Homo sapiens), P11940; in the data active = inhibition above about 35%, passing the limit was not always enough;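 also: plate controls were DMSO wells with GST-MLLE for no effect and wells lacking GST-MLLE protein for full effect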
eIF4H FP inh = human eIF4H binding inhibitors, primary screen, translation initiation inhibitor project, biochemical, uHTS, fluorescence polarization; AID 2012, 2009; inhibition, % at 35 µM; eIF4H fluorescence polarization binding assay; hit rate 0.94% among 290,000; Eukaryotic translation initiation factor 4H (Homo sapiens), Q15056;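 also: calls also rest on retests at 20 µM and on dose response follow-up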
PABP FP inh = PABP poly(A) RNA binding inhibitors, primary screen, biochemical, fluorescence polarization, uHTS; calls only at 35 µM; hit rate 1% among 290,000; Polyadenylate-binding protein 1 (Homo sapiens), P11940; AID 2014, 2009;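 also: calls also rest on retests at 20 µM and on dose response follow-up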
PERK inhibitor = block of dimerizer-induced PERK translation repression, primary screen, PERK inhibitor project, CHO PERK-DD cells, SEAP luminescence, HTS | hit rate 0.17% among 220,000 | Eukaryotic translation initiation factor 2-alpha kinase 3 (Homo sapiens), Q9NZJ5 | inhibition, % at 5.6 µM | CHO PERK-DD fusion, SEAP luminescence translation reporter;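 active = inhibition above the mean inhibition of all tested compounds plus 3 SD, set separately per screening campaign, cut at about 2.9% in these data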;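 also: PERK kinase domain activated by AP20187 dimerizer at 100 nM; 0% = DMSO with dimerizer and 100% = rapamycin at 8.4 µM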
Target sequence (Q9NZJ5 whole entry, looked up, the tested form may be a part): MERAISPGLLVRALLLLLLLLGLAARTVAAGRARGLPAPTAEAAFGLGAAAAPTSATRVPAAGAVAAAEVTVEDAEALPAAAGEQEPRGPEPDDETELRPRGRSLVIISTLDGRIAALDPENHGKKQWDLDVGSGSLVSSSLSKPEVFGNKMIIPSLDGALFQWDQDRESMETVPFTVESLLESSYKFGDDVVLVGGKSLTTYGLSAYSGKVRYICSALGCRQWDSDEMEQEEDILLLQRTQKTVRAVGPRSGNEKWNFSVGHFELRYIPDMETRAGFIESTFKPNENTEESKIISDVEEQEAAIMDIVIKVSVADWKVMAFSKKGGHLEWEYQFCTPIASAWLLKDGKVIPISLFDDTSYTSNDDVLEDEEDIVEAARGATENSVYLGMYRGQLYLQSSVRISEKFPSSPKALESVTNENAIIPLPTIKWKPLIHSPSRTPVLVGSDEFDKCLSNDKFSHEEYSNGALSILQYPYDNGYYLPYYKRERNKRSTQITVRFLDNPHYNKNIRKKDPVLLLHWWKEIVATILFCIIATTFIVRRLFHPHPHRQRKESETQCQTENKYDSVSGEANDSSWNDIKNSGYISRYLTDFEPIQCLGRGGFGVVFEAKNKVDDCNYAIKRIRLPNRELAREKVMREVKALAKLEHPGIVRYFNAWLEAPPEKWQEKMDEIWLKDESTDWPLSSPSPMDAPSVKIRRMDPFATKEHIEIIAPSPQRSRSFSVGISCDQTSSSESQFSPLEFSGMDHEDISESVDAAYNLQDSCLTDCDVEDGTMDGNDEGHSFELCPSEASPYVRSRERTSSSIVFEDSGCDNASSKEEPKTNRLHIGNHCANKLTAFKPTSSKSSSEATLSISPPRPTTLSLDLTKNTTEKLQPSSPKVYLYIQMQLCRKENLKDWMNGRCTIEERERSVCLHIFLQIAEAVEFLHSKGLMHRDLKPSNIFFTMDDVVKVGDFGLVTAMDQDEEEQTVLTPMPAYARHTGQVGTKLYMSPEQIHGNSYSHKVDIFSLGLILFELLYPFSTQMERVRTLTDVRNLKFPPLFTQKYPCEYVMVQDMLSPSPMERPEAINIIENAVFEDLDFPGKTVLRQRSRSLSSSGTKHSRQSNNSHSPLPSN
Active calls of the source: *; i = inactive; ? = inconclusive; . = no result shown; + = active, no number; [ ] = dose if it differs, or a comment. Unless noted, no rule for the calls is given here.

SMILES | eIF4E 4G PPI | MLLE-PAM2 inh | eIF4H FP inh | PABP FP inh | PERK inhibitor
O=C(Nc1ccc2[nH]ccc2c1)c1cccs1 | 32.4* | 4.9 | -3.4 | i | -0.1
O=C(c1ccccc1)N1CCN(C(=O)c2nn3c(C(F)(F)F)cc(-c4ccco4)nc3c2Br)CC1 | . | -9.4 | 69.0* | i | .
CS(=O)(=O)c1ccc(NC(=O)c2ccc3c(c2)S(=O)(=O)N=C2CCCCCN23)cc1 | . | 10.5 | . | . | .
CCOc1ccc2nc(NCCNC(=O)Nc3ccccc3)c(C#N)cc2c1 | -7.7 | 7.3 | 7.4 | i | -0.5
O=C(Nc1cccc([N+](=O)[O-])c1)c1cc2ccccc2cc1O | -1.6 | -1.3 | 61.3* | + | -1.1
NC(=O)CSCc1nc2ccccc2s1 | 2.5 | 23.8 | 54.7* | + | 1.4
Nc1ccc2[nH]ncc2c1 | 4.0 | 3.9 | 56.6* | + | 0.8
CCN(CC)S(=O)(=O)c1cc(NC(=O)C(C)N2CCc3ccccc32)ccc1C (centres undefined) | 1.0 | -11.5 | + | i | -0.7
CCCCCCC1NC(C(=O)O)CS1 (centres undefined) | . | 38.0* | -1.5 | i | -0.9
O=C(CN1CC(=O)Nc2ccccc21)Nc1ccc(F)c(F)c1 | -0.9 | -23.1 | -0.8 | i | 1.6
O=C(OCC(=O)c1ccc[nH]1)c1ccc(F)c(S(=O)(=O)N2CCOCC2)c1 | . | 6.8 | . | . | .
CCOC(=O)Cn1nc(C)n(-c2ccc(F)cc2)c1=O | -6.7 | -3.2 | 6.2 | i | 0.5
c1cnc2ccc(-c3ccc4ncccc4c3)cc2c1 | . | 10.7 | 3.5 | i | .
NC(=O)CSc1nc2scc(-c3ccco3)c2c(=O)n1-c1ccccc1 | 9.2 | -16.4 | 66.6* | + | 1.0
COc1ccc(N2C(=O)C3C(c4ccc(C(=O)O)cc4)NC(Cc4ccccc4)(C(=O)O)C3C2=O)c([N+](=O)[O-])c1 (centres undefined) | -2.3 | -30.5 | 4.8 | i | 0.0
CCOc1cccc(N(C(=O)CNC(=O)c2ccco2)C(C(=O)NCC2CCCO2)c2ccccc2)c1 (centres undefined) | . | 6.3 | -3.2 | i | .
N#Cc1c(C(F)(F)F)cc(-c2ccccc2)nc1SCC(=O)Nc1sc2c(c1C#N)CCC2 | -19.4 | 0.1 | 71.6 | + | 1.2
C=CCc1ccc(OCC(O)COc2ccc(CC=C)cc2OC)c(OC)c1 | -1.2 | -12.2 | ? | + | -0.7
Oc1c(C=Nc2ccccc2Cl)[nH]c2ccccc12 | 3.2 | 42.5* | -2.6 | i | -0.7
Cc1ccc(NC(=O)CSc2n[nH]c(-c3ccco3)n2)c(C)c1 | 2.0 | 6.0 | -6.3 | i | -0.3
O=C(C1CCCN(S(=O)(=O)c2ccc(Br)cc2)C1)N1CCOCC1 (centres undefined) | . | 5.3 | 6.7 | i | .
COc1ccc(-c2cc(C(=O)NN)n(-c3ccccc3)n2)cc1 | -2.7 | -10.0 | -1.5 | i | 0.5
CCOc1ccc(-n2c(SC(C)C)nc3c(c2=O)SCC3)cc1 | -1.1 | 8.4 | 76.4 | + | 0.0
O=C(CSc1nnc(C2COc3ccccc3O2)o1)N1CCCC1 (centres undefined) | 1.5 | 39.2* | 6.2 | i | 0.5
COc1ccc(-c2ccc(-c3noc(-c4cccs4)n3)c(OC)n2)cc1 | -33.7 | -47.1 | 29.2* | + | 0.4
SMILES | eIF4E 4G PPI | MLLE-PAM2 inh | eIF4H FP inh | PABP FP inh | PERK inhibitor
COc1cc(CC2COC(c3ccc(O)c(OC)c3)C2COC(C)=O)ccc1O (centres undefined) | 8.8 | 0.9 | 90.4* | + | .
Cc1cc2nc(-c3cccc(NC(=O)c4ccc(Br)o4)c3)oc2cc1C | 1.2 | 3.9 | + | + | 0.2
CC(c1ccccc1)N1CCc2[nH]c(=S)[nH]c(=O)c2C1 (centres undefined) | -1.0 | 38.5* | 3.9 | i | 1.0
CCCc1cc(=O)oc2c(CN3CCCC3)c(O)ccc12 | . | 1.9 | 31.0 | i | -0.1
O=C(O)C1C2OC(C(Br)C2Br)C1C(=O)O (centres undefined) | . | 5.6 | . | . | .
O=c1cc2c(=O)oc3cc(O)c(O)oc3c2c(O)c1O | 22.4 | 29.9 | 92.0* | + | 1.3
Cc1ccc(C(=O)N/N=C/c2cccc(OC(=O)/C=C/c3ccco3)c2)cn1 | 12.1 | 1.8 | 86.1* | i | -0.2
C=C(C)C(=O)Nc1cccc(C2=NOC3(C2)C[C@H](C(N)=O)N(C(=O)COc2ccc(Cl)cc2)C3)c1 (some centres undefined) | 5.3 | -5.7 | 85.9* | + | .
CCS(=O)(=O)c1ccc2oc(Nc3ccc(C(C)C)cc3)nc2c1 | 43.7* | 36.1 | -2.9 | i | 0.1
FC(F)Oc1ccc(NC(=S)N2CCc3ccccc32)cc1 | 0.4 | -79.7 | -3.9 | i | 1.9
CCSc1ncc(CO)c(N)n1 | 0.8 | -7.6 | 3.9 | i | 1.0
Cc1[nH]c2ccccc2c1/C=C(\C#N)C(=O)NC1CC1 | . | -8.2 | -7.2 | i | .
Cc1cc2cc(CCNC(=O)CCCc3ccccc3)c(=O)[nH]c2cc1C | . | 0.6 | . | . | .
CCc1cc(=O)oc2cc(C)c(CN3CCCC3)c(O)c12 | 10.6 | -18.7 | 76.8* | + | 0.4
C/C(CC(=O)N1CCN(C=O)CC1)=N\NC(=O)c1cc2ccccc2cc1O | 2.9 | 20.3 | 102.1* | + | 0.3
C[C@@H]1CN([C@H](C)CO)S(=O)(=O)c2ccc(Br)cc2O[C@H]1CN(C)S(C)(=O)=O | . | -8.9 | . | . | .
Cc1ccc(S(=O)(=O)c2ccsc2NC(=O)c2ccccc2)cc1 | . | 3.8 | . | . | .
COc1cccc(NC(=O)c2ccc(-c3ccc([N+](=O)[O-])cc3)o2)c1 | -4.3 | 16.9 | 55.4 | + | -0.5
CCOC(=O)N1CCN(Cc2c(O)ccc3ccccc23)CC1 | 4.2 | 39.8* | -1.7 | i | 0.7
COC(=O)CC1=C(C(=O)OC)C(c2cccc(OCC(N)=O)c2)C(C#N)=C(N)O1 (centres undefined) | 1.9 | 6.7 | 45.2 | i | 0.3
CC(=O)Nc1ccc(Nc2ccc3c4c(cc(=O)n3C)-c3ccccc3C(=O)c24)cc1 | 9.4 | 65.0* | 80.2 | i | 1.2
O=C(O)CCCN1C(=O)C(=O)/C(=C(/O)c2ccc(Cl)cc2)C1c1ccccc1 (centres undefined) | 1.2 | 51.2* | -2.2 | i | 1.4
C=C1[C@@H](OC(C)=O)C=C[C@@]2(C)C=CC(=O)[C@@](C)(OC(C)=O)[C@@H]2[C@@H](OC(C)=O)[C@]2(O)[C@@H](C)C(=O)O[C@H]2[C@H]1Cl | . | -10.9 | . | . | .
CN(CCCn1cnc2c(OCc3ccccc3)ncnc21)Cc1ccco1 | . | -12.3 | . | . | .
